This is an account of results in ChEMBL document CHEMBL3988442, “University of Dundee, Small-Polar-MMV Screening Library” (2021).

Screen size: about 48,000 compounds; about 13,000 (27%) showed an effect of 50% or more. Some of the results follow.

This assay has as its system Wolbachia pipientis. Nature of the assay: Anti-Wolbachia Cell-Based Screen. Further details: scale not given: in the data most compounds retested in dose-response had high values. It counts as functional. The settings on record: 5 µM.
Turning to `CCN(Cc1ccncc1)C1CCCN(Cc2ccc(F)cc2Cl)C1` (stereo unspecified), the “Percent Effect” value was -7.648%.

Turning to `CCOc1c(Br)cc(C2C3=C(COC3=O)Nc3[nH]nc(C)c32)cc1OC` (stereo unspecified), the “Percent Effect” value is -13.27%.

On to `COCc1cccc(C(=O)N2CCN(C3=NCC(C)(C)S3)CC2)c1`, for which the “Percent Effect” value is on record as 0.6755%.

Take `CC(C)c1nc(C2CCCN(C(=O)c3ccc4nncn4c3)C2)no1` (stereo unspecified): the “Percent Effect” value was 123.4%.

For the compound `CCCn1cc(NC(=O)c2cccc(CN3CC=CC3)c2)nn1`, the “Percent Effect” value is -66.35%.

`CCCS(=O)(=O)CC(=O)Nc1ccsc1`: the “Percent Effect” value is recorded as -10.7%.

As for `O=C(c1cnc(-c2ccccn2)s1)N1CCCC(n2cccn2)C1` (stereo unspecified), the “Percent Effect” value is listed as 116.5%.

In the case of `Cc1ccc(C(CNCc2ccncc2)N2CCOCC2)s1` (stereo unspecified), the “Percent Effect” value is reported as -8.996%.

For `Cc1cc(C(=O)NCc2cccs2)c2c(C3CCCN3)noc2n1` (stereo unspecified), the “Percent Effect” value worked out at 99.02%.

As to `Cc1cc(C)c2nc(CN3CCC(C#N)CC3)cc(O)c2c1`, the “Percent Effect” value is on record as -6.492%.

For `CN(CC1CCN(c2ccccc2)C1)c1ccc(Cn2ccnc2)cn1` (stereo unspecified), the “Percent Effect” value is given as -14.61%.

On to `O=C(c1cnccn1)N1CCN2C[C@H](OCC3CC3)C[C@H]2C1`, for which the “Percent Effect” value is -2.249%.

With `CC(CO)(NC(=O)Nc1nncs1)C1CCCCC1` (stereo unspecified), the “Percent Effect” value was -9.276%.

In the case of `COC(=O)CC(NC(=O)c1cccc(CS(C)(=O)=O)c1)c1cccs1` (stereo unspecified), the “Percent Effect” value was 18.46%.

On to `COCCNS(=O)(=O)c1ccc(Cl)c(C(=O)N(C)Cc2sccc2C)c1`, for which the “Percent Effect” value came out at 1.059%.

As to `O=C(CN1CCOC(Cn2cccn2)C1)NCc1cccs1` (stereo unspecified), the “Percent Effect” value is 2.249%.

Take `CCc1ccc(CN(C)Cc2nc(-c3cnccn3)no2)nc1`: the “Percent Effect” value was 12.77%.

Consider `N[C@@H]1c2ccccc2C2(CCN(C(=O)c3ccc(CO)o3)CC2)[C@H]1O`, for which the “Percent Effect” value is 13.24%.

`CCOc1ccc(NC(=O)NC2CCc3nc(C)nn3C2)cc1Cl` (stereo unspecified): the “Percent Effect” value was -21%.

Take `CCn1nc2c(cc1=O)CN(Cc1nc(-c3ccccn3)no1)CC2`: the “Percent Effect” value is listed as -6.264%.

As to `Cc1ocnc1C(=O)N(C)[C@@H]1CC[C@@H](n2ccnc2C)[C@@H]1O`, the “Percent Effect” value is reported as 115%.

Take `CC1(C)OCC(CNC(=O)c2cnn(-c3cc(Cl)ccc3Cl)c2N)O1` (stereo unspecified): the “Percent Effect” value came out at -0.3036%.

On to `Cc1cc(CN(C)Cc2ccccc2N2CCCCC2)n[nH]1`, for which the “Percent Effect” value worked out at 185.5%.

As for `CS(=O)(=O)CCC(=O)N1C[C@@H]2CC[C@H](C1)N(Cc1ccccn1)C2=O`, the “Percent Effect” value was 13.71%.

As to `c1cnn(CC2CN(Cc3csc(-c4ccsc4)n3)CCO2)c1` (stereo unspecified), the “Percent Effect” value is recorded as -6.772%.

For the compound `Cc1ccc([C@@H]2CN(S(=O)(=O)C(C)C)C[C@H]2N(C)C)cc1`, the “Percent Effect” value was 4.129%.

In the case of `CCC(O)(CNCc1ncc[nH]1)c1ccc(Br)cc1` (stereo unspecified), the “Percent Effect” value is given as -2.159%.

With `Cc1cc(NC(=O)NC(C)(C)c2nc(C)c(C)s2)no1`, the “Percent Effect” value was 5.891%.

Turning to `O=C(O)C(F)(F)F.O=C(c1ccoc1)N1CCO[C@]2(CCC[C@@H]2COCc2cccnc2)C1`, the “Percent Effect” value is -7.34%.

`COc1ccc(-c2ccnc3nc(N4CCCCC4)[nH]c(=O)c23)cc1`: the “Percent Effect” value is reported as 107.2%.

For `COc1ccc(NC(=O)C2CCOC2)c(N2CCN(C(C)=O)CC2)n1` (stereo unspecified), the “Percent Effect” value is 4.465%.

As for `CC1=C(C(=O)N(C)Cc2n[nH]c3c2CCCCC3)C(C)NC(=O)N1` (stereo unspecified), the “Percent Effect” value is 97.58%.

As for `CSCCC(Nc1nc(C)cc(C)n1)C(=O)NCC1CCOCC1` (stereo unspecified), the “Percent Effect” value was found to be 96.94%.

Regarding `Cc1nc(NC(=O)NC2CC(=O)N(C)C2)nn1C` (stereo unspecified), the “Percent Effect” value worked out at 3.668%.

Consider `Cc1ccc(C(=O)N2CCN(c3ncnc4nc(N)ccc34)CC2)o1`, for which the “Percent Effect” value is on record as -4.077%.

In the case of `NC(=O)N1CCCCCC1C1CCN(c2nccc(C(F)(F)F)n2)CC1` (stereo unspecified), the “Percent Effect” value is -6.613%.

For `CC(C)c1cc(NCC(C)N2CCCC2)n2nccc2n1` (stereo unspecified), the “Percent Effect” value is listed as -22.52%.

As for `Cc1cnn(CC2CCCN2C(=O)CCc2ccco2)c1` (stereo unspecified), the “Percent Effect” value is recorded as 108.9%.

As to `O=C(NCCCO)Nc1cccc(C[S+]([O-])Cc2ccccc2)c1` (stereo unspecified), the “Percent Effect” value is given as -4.621%.

Turning to `Cc1n[nH]cc1CNCC(O)c1ccc(F)c(F)c1.Cl` (stereo unspecified), the “Percent Effect” value was found to be -9.621%.

For the compound `CCc1nnc2n1CCN(C(=O)c1cnn(C)c1C1CC1)C2`, the “Percent Effect” value is recorded as 0.7265%.

Consider `CCn1ncnc1C(C)NC(=O)C1CCN(Cc2ccco2)CC1` (stereo unspecified), for which the “Percent Effect” value is recorded as -16.37%.

With `O=C(N1CCCC1)N1CCN(c2ccc(Cl)nn2)C(=O)C1`, the “Percent Effect” value was found to be 104%.

With `Cc1cc(C(=O)N[C@H]2CC[C@@]3(CCC(=O)N3)CC2)no1`, the “Percent Effect” value is listed as -22.87%.

For `CNC(=O)COC1COC2(CCN(c3cnccn3)CC2)C1.O=C(O)C(F)(F)F` (stereo unspecified), the “Percent Effect” value was found to be 11.18%.

In the case of `NC(=O)c1nc(COc2ccc3c(c2)OCO3)no1`, the “Percent Effect” value was 26.77%.

For the compound `CCCN(CC(F)(F)F)C(=O)c1cc(F)cc2[nH]cnc12`, the “Percent Effect” value is -1.946%.

`CCCS(=O)(=O)N1CCC(NC(=O)c2cc(C)c(CC)s2)CC1`: the “Percent Effect” value was determined as 4.17%.

Regarding `Cc1cccc(CN2CCOC(C)(C(=O)N3CCOCC3)C2)n1` (stereo unspecified), the “Percent Effect” value amounted to 111.3%.

Take `Cc1nc(C)n(CC2CCCCN2Cc2ncc(C(C)(C)C)o2)n1` (stereo unspecified): the “Percent Effect” value is on record as 8.215%.

As for `CCc1nnc2n1CCN(C(=O)c1cnc3ccccc3n1)C2`, the “Percent Effect” value amounted to -19.02%.

On to `CN1CCN(C2CCN(Cc3nnc(C(C)(C)C)o3)CC2)C1=O`, for which the “Percent Effect” value came out at 116.2%.

Consider `CC1=Nc2c(c(=O)[nH]n2C2CCCC2)C(c2ccc(C(=O)O)cc2)S1` (stereo unspecified), for which the “Percent Effect” value worked out at 117.5%.

Turning to `CCOC(=O)N1CCN(C(=O)c2sc(-c3ccc(F)cc3)nc2C)CC1`, the “Percent Effect” value was 5.729%.

Regarding `O=C(CCc1ccco1)N1CCCN(Cc2cscn2)CC1`, the “Percent Effect” value worked out at 110.3%.

In the case of `CCc1nc(Cn2nc(C3CCNCC3)n(-c3ccccc3)c2=O)cs1`, the “Percent Effect” value was 10.87%.

Turning to `Cc1ccc(-c2nnc(C(C)N3CCn4c(C)nnc4C3)o2)cc1` (stereo unspecified), the “Percent Effect” value was found to be 7.305%.

For `CCCn1ncc2c(C(=O)Nc3cnn(CC)c3C)cc(C3CC3)nc21`, the “Percent Effect” value was 3.978%.

For `COCc1noc(-c2ccc(N3CCCC3c3nccs3)nc2)n1` (stereo unspecified), the “Percent Effect” value amounted to 1.711%.

For the compound `COCCNC(=O)[C@H]1C[C@@H]2CCN(c3ccncn3)C[C@H]2O1.O=C(O)C(F)(F)F`, the “Percent Effect” value is 90.71%.

As to `Cc1cc(NCC(C)C)ccc1C(=O)N(C)C`, the “Percent Effect” value is recorded as -5.944%.

As to `CC(C)CN1CCCC1c1ccc(C(=O)Nc2cn(C)nn2)s1` (stereo unspecified), the “Percent Effect” value was 6.317%.

On to `CNC(=O)CS(=O)(=O)Cc1cc(Cl)c2c(c1)OCCCO2`, for which the “Percent Effect” value is 7.566%.

Consider `CCCSc1nc(N)c(NC(=O)c2ccc(OC)c(OC)c2)c(=O)[nH]1`, for which the “Percent Effect” value came to -5.573%.

For the compound `Cc1cnn(CCCNC(=O)NC(C)C(=O)Nc2ccccc2)c1` (stereo unspecified), the “Percent Effect” value came to 105.3%.

For `CN1[C@H](CO)C[C@H](CNCc2ccc(Cl)c(F)c2)[C@@H]1c1ccccc1F`, the “Percent Effect” value is -19.47%.

Consider `CCN(Cc1ccoc1)C(C(N)=O)c1ccc(C#N)cc1` (stereo unspecified), for which the “Percent Effect” value was 0.4454%.

With `CNc1cc(C)nc(N2C[C@H](C3CC3)[C@@H](N)C2)n1`, the “Percent Effect” value was determined as -22.96%.

Take `Cc1ccsc1C(=O)N1CCC2(CC1)C(=O)N(C)CCN2CC1CC1.O=C(O)C(F)(F)F`: the “Percent Effect” value stood at 98.73%.

Turning to `O=C(O)C(F)(F)F.c1nc2c(c(C3CC3)n1)CCN(Cc1ccc3c(c1)OCO3)CC2`, the “Percent Effect” value is -14.88%.

As for `Cn1cc(N2C(=O)CC[C@@H]3[C@H]2CCN3C(=O)c2cscn2)cn1.O=C(O)C(F)(F)F`, the “Percent Effect” value is recorded as -22.63%.

`CN(CCO)C[C@@H]1CN(Cc2ccccc2-c2ccccc2)C[C@@H]1CO`: the “Percent Effect” value is on record as -1.449%.

As for `O=c1n(CCSCc2ccccc2Br)nc2ccccn12`, the “Percent Effect” value is recorded as -15.86%.

As to `CCCn1ncc(CN2C[C@@H]3CCCN3C[C@H]2Cc2ccccc2)c1C`, the “Percent Effect” value is given as 112.1%.

`CCc1nnc2n1CCN(CCC(=O)Nc1cc(C)on1)C2`: the “Percent Effect” value is reported as -8.821%.

In the case of `Cc1cc(C[C@@H]2CCC[C@H]2NCc2cccc(F)c2F)on1.O=C(O)CC(O)(CC(=O)O)C(=O)O`, the “Percent Effect” value was 111.2%.

With `O=C(Nc1ccccc1OCCc1ccccn1)N1CCOCC1`, the “Percent Effect” value turned out to be 129.1%.

For the compound `COc1cccc(OCC2CCCN(C(=O)c3ccc(N)nc3)C2)c1` (stereo unspecified), the “Percent Effect” value amounted to -26.62%.

For `O=c1[nH]nc(CCCN2CCOCC2)n1Cc1cccc(F)c1`, the “Percent Effect” value was determined as 102.2%.

Consider `CN(Cc1nc(COc2ccccc2)no1)CC1Cc2ccccc2O1` (stereo unspecified), for which the “Percent Effect” value is -1.217%.

For `COCc1ccc(C(=O)N2CCCN(c3ccc(F)cc3)CC2)s1`, the “Percent Effect” value came to -6.209%.

For `CCNC(=O)c1cnc(Cc2ccc(F)cc2)s1`, the “Percent Effect” value is on record as -2.208%.

Turning to `Nc1ncc(-c2ccc(NC(=O)[C@@H]3CCCCN3)cc2)cn1`, the “Percent Effect” value is reported as 109.3%.

`c1ccc2oc(CN3CCCC3Cn3cncn3)nc2c1` (stereo unspecified): the “Percent Effect” value came to 131.5%.

For the compound `CC(NCc1ccnc(OC2CCC2)c1)c1cnn(C)c1` (stereo unspecified), the “Percent Effect” value is reported as 127.4%.

Take `N#Cc1cn(C2CC2)c(=O)n(Cc2noc(-c3cccs3)n2)c1=O`: the “Percent Effect” value turned out to be 11.53%.

In the case of `COc1ncnc2c1CCN(C(=O)NCc1cccc(F)c1)CC2`, the “Percent Effect” value is on record as -12.16%.

On to `Cc1cccc(CS(=O)(=O)c2nnc(N3CCOCC3)s2)c1`, for which the “Percent Effect” value was determined as -9.139%.

In the case of `CN(C)c1ccc(CNc2cncc(-n3cccn3)n2)cc1`, the “Percent Effect” value was 6.951%.

Take `CCc1ccc(C2CC(=O)Nc3c2c(=O)n(C)c2ncnn32)cc1` (stereo unspecified): the “Percent Effect” value turned out to be 109.5%.

As to `CN(C)C1CCN(C(=O)NCc2ccc(Cn3cncn3)cc2)CC1`, the “Percent Effect” value is recorded as -7.697%.
